From PubChem BioAssay (NCATS)
Inconclusive results are not listed. Calls of active or inactive are those of the source. Unless noted, the call rests on the fitted dose curve; in most records, active means well fitted curve in the direction sought with a large enough effect; inconclusive means small, poorly fitted or top-dose-only effect, or another doubt; inactive means no such curve, though single readings can be large; an effect the other way counts as inactive or inconclusive.

Legend:
[1] = S16 Schwann cell viability assay (CellTiter-Glo assay) (AID 624031); settings: S16 rat Schwann cells viability, 24 h; series mostly up to 57.5 µM;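 further: native untransfected S16 rat Schwann cells; cellular ATP luminescence as a viability measure; nearly all actives have a fitted effect of over 70% in size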
Method in brief: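 Rat S16 Schwann cells without reporter constructs received compound or DMSO for 24 h at 37 °C under 5% CO2. Cellular ATP was then quantified by CellTiter-Glo luminescence, with vehicle wells defined as 0% activity and cell-free wells as reference.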

[2] = S16 Schwann cell PMP22 intronic element firefly luciferase assay (AID 624032); settings: S16 rat Schwann cells, PMP22 element FLuc, 24 h; series mostly up to 57.5 µM; further: nearly all actives have a fitted effect of over 30% in size
Method in brief: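 Rat S16 Schwann cells stably carrying firefly luciferase driven by a PMP22 intronic element, in 10% FBS, treated 24 h at 37 C. ONE-Glo luminescence normalized to PTC124 control and DMSO (0%); curves classed by r2, magnitude and activity.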

[3] = S16 Schwann cell PMP22 intronic element beta-lactamase assay (AID 624044; calls by dose curve; further: nearly all actives have a fitted effect of over 15% in size); settings: S16 rat Schwann cells, PMP22 element beta-lactamase FRET, 24 h; series mostly up to 38.3 µM
Method in brief: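 Rat S16 Schwann cells with beta-Lac driven by a PMP22 intronic element, compound-treated 24 h at 37 °C. LiveBLAzer FRET B/G read: 460 nm normalized to potassium clavulanate vs DMSO; 535 nm FRET as viability; concentration-effect curves classified.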

AA1029 = assay: qHTS profiling for inhibitors of Plasmodium falciparum proliferation (AID 504749); further: nearly all actives have a fitted effect of over 60% in size; settings: P. falciparum in erythrocytes, SYBR Green DNA, 72 h; series mostly up to 28.7 µM
Method in brief: (§1)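 Readout was DNA-dye fluorescence from lysed cultures, ex 485/em 535 nm. Parasitized red cells had grown 72 h with compound; data scaled between 0.29 uM artemisinin and DMSO wells and corrected using vehicle-only plates.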

ATS95 = assay: as above; settings: P. falciparum in erythrocytes, SYBR Green DNA, 72 h; series mostly up to 28.7 µM
Method in brief: as §1

C2A = assay: as above; settings: P. falciparum in erythrocytes, SYBR Green DNA, 72 h; series mostly up to 28.7 µM
Method in brief: as §1

CP211 = assay: as above; settings: P. falciparum in erythrocytes, SYBR Green DNA, 72 h; series mostly up to 28.7 µM
Method in brief: as §1

CP217 = assay: as above; settings: P. falciparum in erythrocytes, SYBR Green DNA, 72 h; series mostly up to 28.7 µM
Method in brief: as §1

CP250 = assay: as above; settings: P. falciparum in erythrocytes, SYBR Green DNA, 72 h; series mostly up to 28.7 µM
Method in brief: as §1

CP252 = assay: as above; settings: P. falciparum in erythrocytes, SYBR Green DNA, 72 h; series mostly up to 28.7 µM
Method in brief: as §1

CP256 = assay: as above; settings: P. falciparum in erythrocytes, SYBR Green DNA, 72 h; series mostly up to 28.7 µM
Method in brief: as §1

CP260 = assay: as above; settings: P. falciparum in erythrocytes, SYBR Green DNA, 72 h; series mostly up to 28.7 µM
Method in brief: as §1

CP269 = assay: as above; settings: P. falciparum in erythrocytes, SYBR Green DNA, 72 h; series mostly up to 28.7 µM
Method in brief: as §1

CP297 = assay: as above; settings: P. falciparum in erythrocytes, SYBR Green DNA, 72 h; series mostly up to 28.7 µM
Method in brief: as §1

CP329 = assay: as above; settings: P. falciparum in erythrocytes, SYBR Green DNA, 72 h; series mostly up to 28.7 µM
Method in brief: as §1

N140 = assay: as above; settings: P. falciparum in erythrocytes, SYBR Green DNA, 72 h; series mostly up to 28.7 µM
Method in brief: as §1

P93_24 = assay: as above; settings: P. falciparum in erythrocytes, SYBR Green DNA, 72 h; series mostly up to 28.7 µM
Method in brief: as §1

PAD = assay: as above; settings: P. falciparum in erythrocytes, SYBR Green DNA, 72 h; series mostly up to 28.7 µM
Method in brief: as §1

PC15 = assay: as above; settings: P. falciparum in erythrocytes, SYBR Green DNA, 72 h; series mostly up to 28.7 µM
Method in brief: as §1

SC27B = assay: as above; settings: P. falciparum in erythrocytes, SYBR Green DNA, 72 h; series mostly up to 28.7 µM
Method in brief: as §1

Measured: Potency

COC(=O)[C@@H]1[C@@H]2C[C@H]3c4[nH]c5ccccc5c4CCN3C[C@@H]2CC[C@@H]1O
inactive: [1] | [2] | [3] | AA1029 | ATS95 | C2A | CP211 | CP217 | CP250 | CP252 | CP256 | CP260 | CP269 | CP297 | CP329 | N140 | P93_24 | PAD | PC15 | SC27B

C[C@@H](C(=O)O)c1ccc(-c2ccccc2)c(F)c1
inactive: [1] | [2] | AA1029 | ATS95 | C2A | CP211 | CP217 | CP250 | CP252 | CP256 | CP260 | CP269 | CP297 | CP329 | N140 | P93_24 | PAD | PC15 | SC27B

CCOC(=O)C(CCc1ccccc1)NC1CCc2ccccc2N(CC(=O)O)C1=O (stereo not given)
inactive: [3]
